Most compounds without a hit are left out; they make up all but 2.9% or so of the library.
B2AR arrestin: qHTS assay of beta-arrestin-biased ligands of beta2-adrenergic receptor. Potency, µM (titrated, usually from 46.1 µM), inactives show at the highest dose activation, hits mostly activators. beta-arrestin recruitment to beta2AR, cell-based reporter. Beta-2 adrenergic receptor (Homo sapiens), P07550. 0.02% of 330,000 active;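 also: potency is read from the fitted curve at half-maximal effect; 0% = DMSO controls and full agonism = EC100 isoproterenol or metaproterenol; nearly all actives have a fitted effect of over 65% in size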
DRD3 antagonist: qHTS of D3 Dopamine Receptor Antagonist: qHTS; max response, negative = inhibition, %; 2.5% of 360,000 active; D3R cells, DiscoveRx beta-arrestin luminescence, antagonist mode; active compounds read low; in the data active = max response below about -50%; also: % is scaled to controls: 0 for no effect and ±100 for the full control effect
Target sequence (P35462 whole entry, looked up): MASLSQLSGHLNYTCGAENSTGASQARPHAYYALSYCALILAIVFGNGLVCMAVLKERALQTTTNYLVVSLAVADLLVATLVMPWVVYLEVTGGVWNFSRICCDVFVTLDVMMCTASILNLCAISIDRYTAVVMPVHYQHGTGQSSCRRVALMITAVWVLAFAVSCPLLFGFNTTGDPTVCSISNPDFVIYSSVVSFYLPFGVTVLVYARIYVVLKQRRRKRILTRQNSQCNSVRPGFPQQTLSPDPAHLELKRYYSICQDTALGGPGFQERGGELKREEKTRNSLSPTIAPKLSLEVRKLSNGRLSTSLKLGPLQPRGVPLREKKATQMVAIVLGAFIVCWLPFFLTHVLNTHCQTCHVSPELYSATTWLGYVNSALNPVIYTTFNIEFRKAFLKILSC
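Cells expressing the human receptor were seeded at 1500 cells/well, incubated overnight at 37 degrees C in 5% CO2, then exposed to library compounds with dopamine controls for 90 minutes at 37 degrees C before luminescent detection.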
DRD3 agonist: qHTS of D3 Dopamine Receptor Agonist: qHTS | D(3) dopamine receptor (Homo sapiens), P35462 | D3R DiscoveRx beta-arrestin cells, luminescence, 90 min | max activation, % | 0.58% of 410,000 active; in the data active = max activation above about 30%; also: 0% is about no effect
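Cells at 1500/well, incubated overnight, then treated with pinned compounds (dopamine as control) for 90 min at 37 degrees C. DiscoveRx reagent added for 30 - 60 minutes at room temperature; luminescence read.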
IDH1 R132H inh: qHTS for Inhibitors of mutant isocitrate dehydrogenase 1 (IDH1): qHTS; Isocitrate dehydrogenase [NADP] cytoplasmic (Homo sapiens), O75874; IDH1-R132H enzyme, NADPH consumption, diaphorase/resazurin fluorescence; 0.093% of 390,000 active; Potency, µM (titrated, usually from 76.6 µM), for the others: top-dose activity change, negative = inhibition, hits mostly inhibitors; also: potency is read from the fitted curve at half-maximal effect; % is scaled to controls: 0 for no effect and ±100 for the full control effect; nearly all actives have a fitted effect of over 65% in size
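IDH1-R132H (0.5 ug/mL dispensed) in pH 7.5 Tris buffer was preincubated 30 min with compound, then given a substrate mix of 0.016 mM NADPH and 2 mM alpha-KG for 80 min at room temperature; remaining NADPH was read by diaphorase/resazurin fluorescence.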
a7 integrin act: qHTS for Activators of Integrin-Mediated Alleviation for Muscular Dystrophy. Potency, µM (doses to about 38.3 µM), for inactives: top-dose activation, usual class: activators. alpha7betagal myoblasts, beta-gal FDG fluorescence, 48 h. 0.064% of 350,000 active;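 also: potency is read from the fitted curve at half-maximal effect; 100% = response of the positive control SU9516; nearly all actives have a fitted effect of over 60% in size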
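alpha7betagal+/- myoblasts (passage 13, 250/well) treated 48 h at 37C with compounds at 1:260 dilution of DMSO stock. Lysed, then beta-galactosidase activity read as FDG fluorescence (ex 480/em 540) after 30 min, with pre-read for autofluorescence.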
* hit, by the source's call; ? = inconclusive; . = no result shown. Unless noted, calls follow the shape of the dose curve; as a rule, active = well fitted curve in the direction sought with a large enough effect; inconclusive = small, poorly fitted or top-dose-only effect, or another doubt; inactive = no such curve, though single readings can be large; an effect the other way counts as inactive or inconclusive.

SMILES	B2AR arrestin	DRD3 antagonist	DRD3 agonist	IDH1 R132H inh	a7 integrin act
COc1cc(/C=C2\SC(=O)N(CC(=O)Nc3ccccc3F)C2=O)cc(Cl)c1O	-1%	154	59*	16%	-53%
Cc1cccnc1CCNCc1c(C(=O)N2C[C@@H](C)O[C@@H](C)C2)nc2ccc(Cl)cn12	-1%	-63*	-10	-2%	18%
Cc1cc(NC(=O)CCS(=O)(=O)c2nc(-c3ccccc3)cc(C(F)(F)F)n2)no1	0%	-25	-17	5%	-67%
Cc1ccc(C)c(S(=O)(=O)NCCc2csc(-c3ccc(Cl)cc3)n2)c1	.	.	-9	10%	.
C=CCc1ccccc1OCC(O)CN1CCN(c2ccc(C)cc2)CC1 (configuration not stated)	0%	-59*	-30	5%	-25%
CCc1cccc(OCCn2ccnc2)c1	-1%	?	-7	-4%	-10%
O=c1oc2ccccc2nc1/C=C(\O)c1ccccc1	0%	-13	-3	-3%	-40%
CCCNC(=O)COC(=O)c1cccnc1Nc1ccccc1F	0%	-13	2	5%	33%
Cn1c(CCN2CCCCC2)nc2cc(NS(=O)(=O)c3ccc(Cl)cc3)ccc21	0%	-72*	-5	9%	-46%
COc1ccccc1N1CCN(c2ncnc3c2c(-c2ccccc2)cn3-c2cccc(C)c2)CC1	.	.	-5	10%	.
CCN(CCO)c1ccc(Nc2cc(-c3ccc(-c4ccccc4)cc3)ncn2)cc1	.	105	18	.	.
CCOc1ccccc1-c1nc(-c2cc3ccccc3nc2OC)no1	0%	28	34*	1%	-15%
CC1(C)N=C(N)N=C(N)N1c1ccc(OCC(=O)Nc2ccccc2)c(Cl)c1	.	-62*	-6	0%	-53%
O=C(NCc1cccnc1)c1cc(S(=O)(=O)N2CCCC2)c(Cl)cc1Cl	0%	4	1	-1%	18%
COC(=O)C[C@@H]1C=C[C@H](NC(=O)Cc2ccccn2)[C@@H](CO)O1	.	-1	30*	.	.
Cc1cc(N2C(=O)C(O)=C(C(=O)c3ccco3)C2c2cccnc2)no1 (configuration not stated)	0%	.	.	.	.
CCN(Cc1ccc2c(c1)OCO2)C(=O)CSc1nc(C)nc2sc(C)c(C)c12	0%	60	40*	2%	1%
COc1cccc(S(=O)(=O)NC2CCN(C#N)C2)c1 (configuration not stated)	0%	.	.	.	.
C[n+]1c(/C=C/c2ccc(O)cc2)ccc2ccccc21	0%	?	-14	5%	-21%
COc1ccccc1Cc1c(-c2cccc(Br)c2)nc2ccc(Cl)cn12	.	-50*	-10	.	.
c1ccc2c(c1)CC(N1CCCCC1)c1ccccc1N2 (configuration not stated)	0%	-4	-10	4%	21%
O=S(=O)(CCNCCc1ccccc1)NCc1ccccc1	.	?	-26	4%	20%
O=C1CS/C(=C\[N+](=O)[O-])N1c1ccccc1	0%	-71*	-4	14%	-14%
C(=C\c1ccccc1)/CN1CCN(C(c2cc3ccccc3o2)c2nnnn2Cc2ccccc2)CC1 (configuration not stated)	.	-104*	-15	.	.
COc1cc(C(=O)N/N=C/c2ccc(OC)c(CN3CCN(c4ccc(F)cc4)CC3)c2)ccc1O	0%	-75*	-13	-5%	23%
COc1ccccc1NC(=O)Cn1c(=O)n(-c2cccc(C)c2)c(=O)c2c1c1cc(C)ccc1n2C	.	.	0	-2%	.
Cc1ccc(NS(=O)(=O)c2cccc(C(=O)NC3CCN(Cc4ccccc4)CC3)c2)c(C)c1	.	-97*	-20	10%	-72%
COc1ccccc1NS(=O)(=O)c1cccc(C(=O)NC2CCN(Cc3ccccc3)CC2)c1	-4%	-95*	-24	-2%	-53%

Bioassay records from PubChem.
